Results from PubChem BioAssay (Tox21).
Records with an inconclusive call do not appear. Active and inactive are the calls of the source. Unless noted, calls follow the shape of the full dose curve.

Key:
[1] = Nuclear factor erythroid 2-related factor 2/antioxidant responsive element (Nrf2/ARE) small molecule agonists: qHTS cell viability counter screen in human keratinocytes (AID 1919968; active = well fitted curve in the direction sought with a large enough effect in the repeat runs; an effect the other way counts as inactive or inconclusive; also: nearly all actives have a fitted effect of over 55% in size)
Method in brief: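 Stably transfected HaCaT (KeratinoSens), 1,500/well. Test agents in DMSO were applied for 23 h, 37 C/5% CO2. CellTiter-Fluor was incubated 1 h before the fluorescence read.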

[2] = Nuclear factor erythroid 2-related factor 2/antioxidant responsive element (Nrf2/ARE) small molecule agonists: luciferase reporter gene qHTS assay in human keratinocytes (AID 1919969); also: nearly all actives have a fitted effect of over 35% in size; also: potency is read from the fitted curve at half-maximal effect
[3] = target: Gonadotropin-releasing hormone receptor (Homo sapiens) (UniProt P30968); experiment: Human gonadotropin-releasing hormone receptor (GnRHR) small molecule agonists, calcium flux assay in GnRHR-HEK293 cells (AID 1920063); also: nearly all actives have a fitted effect of over 35% in size
Method in brief: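 Stable human GnRHR HEK293 line. 18 h plating, then calcium dye for 1 h at 37 C. Agonist-mode compound addition from DMSO stocks; fluorescence monitored 3 min.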

[4] = target: KiSS-1 receptor (Homo sapiens) (UniProt Q969F8); experiment: Human kisspeptin (KISS1R) small molecule agonists, calcium flux assay in KISS1R-HEK293 cells (AID 1920064; active = well fitted curve in the direction sought with a large enough effect in the repeat runs; an effect the other way counts as inactive or inconclusive)
Method in brief: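 After overnight (18 h) culture at 37 C/5% CO2, human KISS1R-HEK293 cells received calcium dye for 1 h, then test compound; emission at 540 nm (excitation 480 nm) was tracked for 3 min.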

[5] = G protein-coupled receptor (GPCR) small molecule agonists, calcium flux assay: HEK293 wild type cell line counter screen (AID 1920065)
Method in brief: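 Following 18 h incubation at 37 C/5% CO2, plates got calcium dye for 1 h; compounds, ATP or DMSO were then pinned in and fluorescence followed kinetically (480/540 nm).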

[6] = p53 small molecule agonists, cell-based qHTS assay with human liver microsomes (AID 1963577)
Method in brief: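 Cells carrying a p53-responsive bla reporter were rested 5 h (37 C, 5% CO2) before compound transfer. Human liver microsomes plus NADPH, 0.5 mg/mL final apiece, supplied metabolism during the 16 h 37 C exposure.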

[7] = p53 small molecule agonists, cell-based qHTS assay with rat liver microsomes (AID 1963578)
Method in brief: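 Fluorescence from a beta-lactamase reporter under a p53 response element was measured after cells had been incubated 16 h at 37 C with test compound and rat liver microsomes plus NADPH (0.5 mg/mL final each).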

[8] = p53 small molecule agonists, cell-based qHTS assay with human liver microsomes: qHTS cell viability counter screen (AID 1963579); also: nearly all actives have a fitted effect of over 45% in size
Method in brief: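 Seed p53RE-bla cells at 4,000 per well; incubate 5 h at 37 C; add compound, human liver microsomes and NADPH; incubate 16 h at 37 C; add CellTiter-Glo; after 30 min at room temperature, read luminescence.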

[9] = p53 small molecule agonists, cell-based qHTS assay: qHTS cell viability counter screen (AID 1963581); also: nearly all actives have a fitted effect of over 45% in size
Method in brief: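 qHTS counter screen: 16 h compound exposure at 37 C of p53RE-bla HCT-116 cells (4,000 per well, seeded 5 h prior), cell viability by ATP luminescence.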

[10] = target: 5-hydroxytryptamine receptor 2A (Homo sapiens) (UniProt P28223); experiment: 5-hydroxytryptamine receptor 2A (HTR2A) small molecule antagonists, cell-based qHTS assay (AID 1963586); also: nearly all actives have a fitted effect of over 45% in size
Method in brief: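 CHO cells stably expressing human HTR2A were plated for 18 h at 37 C, then loaded with calcium dye for 1 h. Compounds were preincubated 5 min at room temperature before DOI (4 nM solution) was added. Kinetic fluorescence was read for 3 min.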

[11] = target: 5-hydroxytryptamine receptor 2A (Homo sapiens) (UniProt P28223); experiment: 5-hydroxytryptamine receptor 2A (HTR2A) small molecule agonists, cell-based qHTS assay (AID 1963587); also: nearly all actives have a fitted effect of over 30% in size
Method in brief: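 Kinetic calcium-flux fluorescence (2 min, 1 sec intervals) after compound addition in agonist mode. HTR2A-CHO cells were cultured 18 h, then dye-loaded 1 h at 37 C.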

[12] = target: Muscarinic acetylcholine receptor M1 (Homo sapiens) (UniProt P11229); experiment: Cholinergic receptor muscarinic 1 (CHRM1) small molecule agonists, cell-based qHTS assay (AID 1963589); also: nearly all actives have a fitted effect of over 35% in size
Method in brief: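 Kinetic fluorescence (1 s intervals) of calcium-sensitive dye in human M1 CHO cells after compound addition; cells pre-incubated 18 h at 37 C/5% CO2 and dye-loaded 1 h.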

[13] = cAMP Responsive Elements (CRE) small molecule antagonists, cell-based qHTS assay (AID 1963591; active = well fitted inhibition curve with a large enough effect in the signal ratio in the repeat runs, not every such curve was filed as active; the % refers to the signal ratio)
Method in brief: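 Reporter line CRE-bla HEK 293T in dialyzed-FBS DMEM; cells preincubated 18 h, treated 3 h with compound plus NKH477 (0.25 uM final); LiveBLAzer FRET, 2 h RT.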

[14] = target: Beta-2 adrenergic receptor (Homo sapiens) (UniProt P07550); experiment: Adrenergic beta2 receptor (ADRB2) small molecule antagonists, cell-based qHTS assay (AID 1963592); also: series mostly up to about 92 µM; nearly all actives have a fitted effect of over 50% in size
Method in brief: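 Assay format: CHO-ADRB2 cells, 18-20hr seeding at 37C/5% CO2, then compound plus 1nM isoproterenol agonist mix for 0.5hr RT. Homogeneous time-resolved fluorescence cAMP detection after 1hr, expressed as 665/615 nm ratio.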

[15] = target: D(2) dopamine receptor (Homo sapiens) (UniProt P14416); experiment: Dopamine D2 receptor (DRD2) small molecule agonists, cell-based qHTS assay (AID 1963594); also: nearly all actives have a fitted effect of over 35% in size
Method in brief: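 cAMP accumulation in DRD2-HEK293 cells measured by HTRF after 1 h detection; compounds added 10 min before NKH477 (200nM […]) forskolin-analogue stimulation, 30 min at room temperature, with Ro20-1724 present at 0.1 mM final.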

[16] = target: D(2) dopamine receptor (Homo sapiens) (UniProt P14416); experiment: Dopamine D2 receptor (DRD2) small molecule antagonists, cell-based qHTS assay (AID 1963595; active = well fitted inhibition curve with a large enough effect in the signal ratio in the repeat runs, with a control signal flat; the % refers to the signal ratio)
Method in brief: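 Cells were plated and grown for 24 h at 37 °C. Ro20-1724 (0.1 mM final) went in first, then compound for 10 min. NKH477 (200 nM) with quinpirole (12 nM) followed for 30 min at RT, then HTRF detection reagents for 1 h.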

[17] = p53 small molecule agonists, cell-based qHTS assay (AID 1963582; active = well fitted activation curve with a large enough effect in the signal ratio in the repeat runs, not every such curve was filed as active; the % refers to the signal ratio)
Method in brief: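 Measured: fluorescence from cleaved LiveBLAzer substrate. System: p53RE-bla cells, 16 h compound treatment at 37 C, 2 h substrate step at room temperature.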

[18] = cAMP Responsive Elements (CRE) small molecule agonists, cell-based qHTS assay (AID 1963590)
Method in brief: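 Test agents in DMSO were incubated 3 h at 37 C/5% CO2 with CRE-bla HEK 293T cells seeded 18 h earlier; LiveBLAzer B/G FRET substrate was added and read after 2 h at room temperature.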

[19] = target: Beta-2 adrenergic receptor (Homo sapiens) (UniProt P07550); experiment: Adrenergic beta2 receptor (ADRB2) small molecule agonists, cell-based qHTS assay (AID 1963593);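 also: CHO cells stably overexpressing human ADRB2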
Method in brief: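 CHO cells stably over-expressing ADRB2 were plated overnight at 37C, then dosed with compounds plus a stimulation mix containing 100uM IBMX and 25uM Ro-20-1724 for 0.5hr at room temperature. cAMP was measured by HTRF competition, 1hr.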

[20] = target: Muscarinic acetylcholine receptor M1 (Homo sapiens) (UniProt P11229); experiment: Cholinergic receptor muscarinic 1 (CHRM1) small molecule antagonists, cell-based qHTS assay (AID 1963588); also: nearly all actives have a fitted effect of over 40% in size
Method in brief: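 Compounds were tested at 15 concentrations in three independent runs. Dye-loaded CHRM1-CHO cells were exposed 5 min at room temperature before stimulation by acetylcholine added at 50nM. Intracellular calcium was read kinetically on FDSS for 3 min.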

Measured: Potency

5-hydroxytryptamine receptor 2A (Homo sapiens), sequence (P28223 whole entry, looked up): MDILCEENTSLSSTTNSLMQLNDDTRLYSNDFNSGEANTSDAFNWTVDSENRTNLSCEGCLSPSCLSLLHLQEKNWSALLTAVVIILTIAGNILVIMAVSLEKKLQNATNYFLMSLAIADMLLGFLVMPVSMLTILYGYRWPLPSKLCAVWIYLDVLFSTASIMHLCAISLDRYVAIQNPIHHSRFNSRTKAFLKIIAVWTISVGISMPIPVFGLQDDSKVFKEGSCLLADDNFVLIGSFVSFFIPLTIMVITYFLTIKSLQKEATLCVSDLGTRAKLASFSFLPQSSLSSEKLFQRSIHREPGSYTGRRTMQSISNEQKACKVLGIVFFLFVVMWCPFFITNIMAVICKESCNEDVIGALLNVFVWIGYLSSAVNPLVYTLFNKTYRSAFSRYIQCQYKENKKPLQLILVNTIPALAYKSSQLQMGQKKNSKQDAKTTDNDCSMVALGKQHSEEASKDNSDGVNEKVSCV
KiSS-1 receptor (Homo sapiens), sequence (Q969F8 whole entry, looked up): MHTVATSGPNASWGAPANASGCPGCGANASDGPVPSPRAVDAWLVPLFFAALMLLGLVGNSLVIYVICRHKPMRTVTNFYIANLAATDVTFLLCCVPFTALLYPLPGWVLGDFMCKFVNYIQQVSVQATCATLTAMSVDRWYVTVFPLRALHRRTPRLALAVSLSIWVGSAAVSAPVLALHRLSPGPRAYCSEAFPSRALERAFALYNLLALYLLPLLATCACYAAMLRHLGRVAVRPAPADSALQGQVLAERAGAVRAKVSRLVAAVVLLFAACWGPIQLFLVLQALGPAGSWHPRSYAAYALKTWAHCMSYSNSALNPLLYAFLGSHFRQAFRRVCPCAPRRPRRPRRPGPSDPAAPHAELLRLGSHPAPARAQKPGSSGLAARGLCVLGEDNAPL
Gonadotropin-releasing hormone receptor (Homo sapiens), sequence (P30968 whole entry, looked up): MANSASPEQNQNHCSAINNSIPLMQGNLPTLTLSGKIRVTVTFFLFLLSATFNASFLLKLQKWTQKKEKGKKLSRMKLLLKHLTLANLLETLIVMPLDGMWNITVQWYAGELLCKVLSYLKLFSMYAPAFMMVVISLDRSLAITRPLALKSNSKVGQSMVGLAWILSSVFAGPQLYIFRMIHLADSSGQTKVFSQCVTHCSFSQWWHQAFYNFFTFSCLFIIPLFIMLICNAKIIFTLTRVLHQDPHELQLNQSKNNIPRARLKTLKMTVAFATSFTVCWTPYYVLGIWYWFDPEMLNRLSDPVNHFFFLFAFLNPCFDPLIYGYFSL
D(2) dopamine receptor (Homo sapiens), sequence (P14416 whole entry, looked up): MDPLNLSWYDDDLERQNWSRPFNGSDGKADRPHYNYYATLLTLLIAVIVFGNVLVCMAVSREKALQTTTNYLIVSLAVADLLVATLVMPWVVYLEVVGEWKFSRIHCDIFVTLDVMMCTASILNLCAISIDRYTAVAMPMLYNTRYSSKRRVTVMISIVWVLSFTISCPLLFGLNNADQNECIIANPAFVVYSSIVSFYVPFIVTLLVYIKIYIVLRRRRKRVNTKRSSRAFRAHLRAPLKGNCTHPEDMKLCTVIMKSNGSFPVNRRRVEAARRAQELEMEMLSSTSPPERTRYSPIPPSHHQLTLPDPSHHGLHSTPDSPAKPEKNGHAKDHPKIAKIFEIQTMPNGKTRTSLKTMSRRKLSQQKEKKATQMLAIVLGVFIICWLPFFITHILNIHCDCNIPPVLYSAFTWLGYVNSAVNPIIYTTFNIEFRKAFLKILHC
Muscarinic acetylcholine receptor M1 (Homo sapiens), sequence (P11229 whole entry, looked up): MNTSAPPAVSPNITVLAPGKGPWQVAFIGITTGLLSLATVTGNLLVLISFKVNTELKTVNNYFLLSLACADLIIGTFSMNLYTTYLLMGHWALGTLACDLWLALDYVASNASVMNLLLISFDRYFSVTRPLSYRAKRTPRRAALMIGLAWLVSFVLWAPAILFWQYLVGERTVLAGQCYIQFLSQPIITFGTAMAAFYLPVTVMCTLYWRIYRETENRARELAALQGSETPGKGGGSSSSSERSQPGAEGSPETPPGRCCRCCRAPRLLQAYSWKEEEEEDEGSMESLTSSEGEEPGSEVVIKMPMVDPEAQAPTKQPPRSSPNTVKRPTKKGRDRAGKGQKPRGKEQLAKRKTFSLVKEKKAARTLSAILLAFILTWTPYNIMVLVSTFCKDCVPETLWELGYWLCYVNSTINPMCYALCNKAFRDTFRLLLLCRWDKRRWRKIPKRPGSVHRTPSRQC
Beta-2 adrenergic receptor (Homo sapiens), sequence (P07550 whole entry, looked up): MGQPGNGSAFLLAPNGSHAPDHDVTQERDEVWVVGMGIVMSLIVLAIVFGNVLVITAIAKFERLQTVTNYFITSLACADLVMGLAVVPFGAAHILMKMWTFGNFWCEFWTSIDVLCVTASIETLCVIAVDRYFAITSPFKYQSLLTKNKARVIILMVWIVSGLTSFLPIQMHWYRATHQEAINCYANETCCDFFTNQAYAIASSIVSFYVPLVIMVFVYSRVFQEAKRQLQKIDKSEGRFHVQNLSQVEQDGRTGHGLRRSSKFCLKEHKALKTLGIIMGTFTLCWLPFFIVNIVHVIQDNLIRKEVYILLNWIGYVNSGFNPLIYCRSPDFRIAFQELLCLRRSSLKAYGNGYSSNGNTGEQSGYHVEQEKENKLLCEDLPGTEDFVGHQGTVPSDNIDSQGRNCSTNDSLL

CCCCCCCCCCCCCCCC(=O)OC[C@H](O)[C@H]1OC(=O)C(O)=C1O
not listed: [17] | [18] | [19] | [20]
inactive: all other assays above

NC(N)=NC(=O)Cc1c(Cl)cccc1Cl
not listed: [10] | [11] | [12] | [15] | [20]
inactive: all other assays above

O=c1[nH]ncc2ccccc12
not listed: [8] | [18] | [19]
inactive: all other assays above

Cc1cc2c(cc1S(N)(=O)=O)S(=O)(=O)CCC2
not listed: [9] | [10] | [13] | [15] | [19]
inactive: all other assays above

CC(C)(C)C1CCC(=O)CC1
active: [2] 68.6 µM
not listed: [8] | [19]
inactive: all other assays above

O=[N+]([O-])c1ccc(/C=N\O)o1
active: [2] 23.7 µM
not listed: [8] | [14]
inactive: all other assays above

C=CCn1c(=O)n([C@@H]2O[C@H](CO)[C@@H](O)[C@H]2O)c2nc(N)[nH]c(=O)c21
not listed: [8] | [14] | [19]
inactive: all other assays above

CC(C)=CCC[C@H](C)CCO
not listed: [8] | [19]
inactive: all other assays above

COc1ccc(/C=C/S(=O)(=O)NC(=O)c2ccc(C)cc2Cl)cc1
not listed: [9] | [11] | [13] | [17]
inactive: all other assays above

OC[C@H](Cc1cccc(O)c1)[C@H](CO)Cc1cccc(O)c1
not listed: [8] | [19]
inactive: all other assays above

CCCc1nc2c(C)cc(-c3nc4ccccc4n3C)cc2n1Cc1ccc(-c2ccccc2C(=O)O)cc1
not listed: [10] | [13] | [17] | [18] | [19]
inactive: all other assays above

OCCN1C[C@H](O)[C@@H](O)[C@H](O)[C@H]1CO
not listed: [9] | [11]
inactive: all other assays above

CC(C)CCCCCCOC(=O)c1ccc(C(=O)OCCCCCCC(C)C)c(C(=O)OCCCCCCC(C)C)c1
not listed: [8] | [13] | [16] | [19]
inactive: all other assays above

COc1ccc(S(=O)(=O)N2c3ccc(Cl)cc3[C@@](O)(c3ccccc3Cl)[C@H]2C(=O)N2CCC[C@@H]2C(N)=O)cc1OC
not listed: [8] | [16]
inactive: all other assays above

CC[C@H]1OC(=O)[C@H](C)[C@@H](O[C@H]2C[C@@](C)(OC)[C@@H](O)[C@H](C)O2)[C@H](C)[C@@H](O[C@@H]2O[C@H](C)C[C@H](N(C)C)[C@H]2O)[C@](C)(O)C[C@@H](C)C(=O)[C@H](C)[C@@H](O)[C@]1(C)O
not listed: [9] | [10] | [11] | [12] | [16] | [20]
inactive: all other assays above

CC1=C(C)C(=O)C(C(CCCCCC(=O)O)c2ccccc2)=C(C)C1=O (stereo unspecified)
not listed: [8] | [13] | [19]
inactive: all other assays above
